PubChem BioAssay AID1259318 (Sanford-Burnham Center for Chemical Genomics, 2017)
Among all 370,000 compounds or so, about 3,000 (0.81%) were called active. This excerpt belongs to a sample that is enriched for actives. A number with no mark means an inactive call.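 The calls were made as follows: active = activity above about 14% (limit read from the data; passing the limit was not always enough); inactive = the rest.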

What follows are compounds tested against Nuclear receptor subfamily 1 group D member 1 (Homo sapiens) (UniProt P20393) (assay: Rev-erbα–DNA interaction modulation – biochemical, FITC-DNA, fluorescence polarization, uHTS, primary screen (AID 1259318;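 also: 0% = DMSO wells with 35 nM protein and 100% = DMSO wells with 750 nM protein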)). Settings: Rev-erbα–FITC-DNA binding, 90 min, at 10 µM, active compounds read high.
Sequence of Nuclear receptor subfamily 1 group D member 1 (Homo sapiens) (P20393 whole entry, looked up): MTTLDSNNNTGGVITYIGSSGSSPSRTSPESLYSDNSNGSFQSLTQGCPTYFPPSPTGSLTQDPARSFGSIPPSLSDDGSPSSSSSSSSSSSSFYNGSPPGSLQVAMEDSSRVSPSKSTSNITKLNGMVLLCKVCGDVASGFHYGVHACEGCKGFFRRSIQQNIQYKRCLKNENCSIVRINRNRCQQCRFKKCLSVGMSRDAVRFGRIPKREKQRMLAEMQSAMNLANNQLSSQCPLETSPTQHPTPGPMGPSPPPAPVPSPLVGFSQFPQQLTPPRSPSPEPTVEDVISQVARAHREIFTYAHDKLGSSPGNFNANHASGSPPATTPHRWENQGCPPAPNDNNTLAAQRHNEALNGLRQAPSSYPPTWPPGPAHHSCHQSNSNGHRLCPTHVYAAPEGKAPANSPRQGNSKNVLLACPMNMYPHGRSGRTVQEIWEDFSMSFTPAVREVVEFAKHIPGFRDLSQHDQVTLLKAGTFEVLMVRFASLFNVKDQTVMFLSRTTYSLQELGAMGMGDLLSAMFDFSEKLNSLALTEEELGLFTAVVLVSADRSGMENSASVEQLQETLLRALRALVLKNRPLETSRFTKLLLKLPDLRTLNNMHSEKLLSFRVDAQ

Going from CCOCCc1c(O)[nH]c(=S)[nH]c1=O to O=C1N=c2ccccc2=C/C1=C\c1c(O)[nH]c(=S)[nH]c1=O, the activity falls from -0.86% to -4.55%.

Compared with CCC(C)C(=O)O[C@H]1[C@H](O)C2C(CN3CC(C)CCC3[C@@]2(C)O)C2C[C@]34O[C@]5(O)C(OC(=O)C(C)(O)CC)CC[C@@]3(C)C5[C@H](OC(C)=O)[C@@H](OC(C)=O)C4[C@@]21O (stereo not given in full), CC(=O)O[C@H]1CC[C@@]2(C)C(=CCC3C2CC[C@]2(C)C(=O)CCC32)C1 (stereo not given in full) is higher in activity: -4.52% for the first, 2.71% for the second.

Going from CCN(CC)C(=O)[C@@H]1C=C2c3cccc4[nH]c(Br)c(c34)C[C@H]2N(C)C1 to CCOC(=O)C1=C(C)OC(N)=C(C(=O)OC)C12C(=O)Nc1ccc(Br)cc12 (stereo not given), the activity rises from -1.01% to 4.04%.

First: C=CCNCCCCCCCCCC (tested in a mixture with another compound)
Second: c1ccc2sc(SNC3CCCCC3)nc2c1
The activity of the first is lower: -9.67% for the first, 6.27% for the second.

With COc1ccccc1N=Nc1c(O)[nH]c(=S)[nH]c1=O the activity was 28.1% (active).
COC(=O)CN(CCCl)P1(=O)OCCCN1CCCl (stereo not given) was tested, and the activity was 15.9% (active).
